# Assay results published in PubChem BioAssay (NCI).
# This is part of a sample that, as a whole, favours compounds with a hit. Of some 83,000 tested, about 20% had one in any assay.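 Note: values are percent growth. 100 is the growth of untreated cells, values between 100 and 0 indicate rising inhibition; between -100 and 0 indicates cell death.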 Values without a mark were called inactive. Calls of active or inactive are those of the source. Rule for the calls: active = growth percent below 10; inactive = the rest.
# Assays:
# Assay in all cases: NCI-60 one-dose screen, 48 h (100 = growth as untreated, 0 = no growth, -100 = all killed)
# Conditions in all cases: 10 µM unless noted
# [1] = test system: T-47D breast
# [2] = test system: BT-549 breast
# [3] = test system: MDA-MB-435 melanoma
# [4] = test system: SW-620 colon
# [5] = test system: MCF7 breast
# [6] = test system: HCT-116 colon
# [7] = test system: HCC-2998 colon
# [8] = test system: KM12 colon
Structure (SMILES),growth [1],growth [2],growth [3],growth [4],growth [5],growth [6],growth [7],growth [8]
CCC(C)(O)Cc1ccc(Cl)cc1 (configuration not stated),94.9%,98.5%,101%,99.4%,92.8%,97.7%,109%,101%
CCOc1ccc(C(CN2CCOCC2)C(C)=O)cc1OC (configuration not stated),33.2%,91.2%,97.6%,60%,13.4%,97.3%,115%,93.3%
S=c1[nH]c2cc(Cl)ccc2s1,90.4%,100%,98.8%,113%,95.2%,96.6%,97.4%,96.5%
CCCCCCCCCCCC[N+]1(CCCCCCCCCCCC)CCCC(C)C1 (configuration not stated),-78.6% (active),-72.2% (active),-58.7% (active),-65.4% (active),-88.9% (active),-97.2% (active),-96.6% (active),-96.3% (active)
O=[N+]([O-])c1ccc(C2N(Cc3ccc(Cl)cc3)CCN2Cc2ccc(Cl)cc2)cc1,90%,98.2%,91.5%,98.1%,87.3%,72.8%,95.4%,101%
O=C1C=CC(=O)N1C1CCCCCCCCCCC1,56.9%,87.5%,82.6%,-27.4% (active),69.8%,0.595% (active),106%,104%
NC(CS/C(Cl)=C/Cl)C(=O)O (configuration not stated),-7.75% (active),51%,58.6%,104%,45.1%,84.4%,102%,98.1%
CN(C)c1ccc(/C=C/c2nccc3ccccc23)cc1,40.2%,84.1%,55.7%,84.1%,30.6%,81.5%,82.9%,73.3%
Cc1cc(I)nc2ccccc12,95.8%,104%,112%,107%,101%,106%,103%,115%
Cc1c(O)ccc(SC#N)c1C,94%,104%,105%,103%,116%,88%,96.5%,97.2%
C/C(=N\NC(=S)N1CC2CCC(CC2)C1)c1ccccn1,17.4%,30.4%,11.5%,14.3%,13.3%,7.24% (active),29.3%,9.58% (active)
Oc1ccc(Cl)cc1C(c1cc(Cl)ccc1O)C(Cl)(Cl)Cl,9.95% (active),44.9%,29.4%,4.62% (active),8.95% (active),-35.2% (active),-45.5% (active),-55.5% (active)
N#CC(=C1SCS1)[N+](=O)[O-],29.1%,-6.56% (active),16.4%,19.3%,16.7%,35.8%,27%,14.2%
COc1cc(/C=C/C(=O)CC(=O)/C=C/c2ccc(O)c(OC)c2)ccc1O,50.7%,13.9%,1.75% (active),23.1%,17%,0.952% (active),-74.8% (active),0.643% (active)
CC/C(=C(/CC)c1ccc(O)cc1)c1ccc(O)cc1,72.4%,64.3%,-18.7% (active),44.6%,26.2%,29.3%,70.2%,44.1%
CCN(CC)CC(O)CNc1ccc(NCC2CO2)c2c1C(=O)c1ccccc1C2=O (configuration not stated),-3.27% (active),-56.9% (active),-62.4% (active),-28.7% (active),-13% (active),-11.2% (active),-83.5% (active),-69.1% (active)
c1ccc2sc(SSN3CC4CCC(CC4)C3)nc2c1,96.5%,126%,108%,110%,107%,103%,123%,145%
CN1CCC(CN2c3ccccc3Sc3ccccc32)C1 (configuration not stated),93.6%,89.4%,88.5%,93.7%,97.7%,77.6%,41.4%,97.2%
CC(O)C(O)C(O)C(O)C(O)C(=O)NNc1ccccc1 (configuration not stated),76.4%,105%,86.4%,75.6%,88.1%,87.6%,95.1%,85.7%
